Inconclusive results are not listed. The source made the active and inactive calls. Unless noted, the call rests on the fitted dose curve; in most records, active means well fitted curve in the direction sought with a large enough effect in the repeat runs; inconclusive means weak or mixed curves; inactive means no such curve, though single readings can be large; an effect the other way counts as inactive or inconclusive.
Tests used:
[1] = target: Aryl hydrocarbon receptor (Homo sapiens) (UniProt P35869); experiment: qHTS assay to identify small molecule that activate the aryl hydrocarbon receptor (AhR) signaling pathway (AID 743085);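 further: HG2L7.5c1 human HepG2 liver cells with stably integrated DRE-driven firefly reporter; series mostly up to about 70 µM; nearly all actives have a fitted effect of over 15% in size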
Aryl hydrocarbon receptor (Homo sapiens), sequence (P35869 whole entry, looked up): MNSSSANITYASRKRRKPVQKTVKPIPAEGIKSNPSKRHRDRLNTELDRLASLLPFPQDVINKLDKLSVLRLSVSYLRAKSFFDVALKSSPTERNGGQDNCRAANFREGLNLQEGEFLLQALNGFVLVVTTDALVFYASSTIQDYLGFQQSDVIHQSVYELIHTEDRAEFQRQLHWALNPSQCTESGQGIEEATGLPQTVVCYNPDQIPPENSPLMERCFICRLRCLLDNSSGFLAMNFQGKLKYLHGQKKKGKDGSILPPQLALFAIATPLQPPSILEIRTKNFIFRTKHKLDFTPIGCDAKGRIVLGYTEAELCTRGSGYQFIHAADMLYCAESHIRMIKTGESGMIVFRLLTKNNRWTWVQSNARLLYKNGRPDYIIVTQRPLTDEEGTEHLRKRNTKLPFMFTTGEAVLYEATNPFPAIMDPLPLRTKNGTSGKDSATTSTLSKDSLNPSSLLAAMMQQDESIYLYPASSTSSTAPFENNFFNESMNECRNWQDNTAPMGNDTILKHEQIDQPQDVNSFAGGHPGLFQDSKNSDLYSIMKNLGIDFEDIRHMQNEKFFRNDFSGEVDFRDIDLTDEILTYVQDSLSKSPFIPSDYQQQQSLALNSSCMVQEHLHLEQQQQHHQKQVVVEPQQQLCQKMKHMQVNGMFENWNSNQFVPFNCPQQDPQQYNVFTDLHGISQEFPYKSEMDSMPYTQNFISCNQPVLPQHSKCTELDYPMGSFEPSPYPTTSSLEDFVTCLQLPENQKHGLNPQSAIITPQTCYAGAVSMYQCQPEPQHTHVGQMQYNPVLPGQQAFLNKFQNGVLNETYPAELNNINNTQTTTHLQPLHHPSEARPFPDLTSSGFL
Outline: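 Luminescence (ONE-Glo) from a dioxin-responsive-element luciferase reporter in HG2L7.5c1 HepG2 cells after 24 hr compound exposure at 37C; viability measured by CellTiter-Fluor fluorescence beforehand.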

[2] = qHTS assay to identify small molecule antagonists of the peroxisome proliferator-activated receptor gamma (PPARg) signaling pathway - cell viability counter screen (AID 743194); further: nearly all actives have a fitted effect of over 55% in size
Outline: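 PPARg-UAS-bla HEK293H cells were plated, rested 5 h at 37 C, then treated with compounds plus rosiglitazone (50 nM final) for 17 h at 37 C; viability was then read by CellTiter-Glo luminescence after 30 min at room temperature.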

[3] = qHTS assay for small molecule agonists of the antioxidant response element (ARE) signaling pathway (AID 743202; active means well fitted activation curve with a large enough effect in the signal ratio in the repeat runs, not every such curve was filed as active; the % refers to the signal ratio)
Outline: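 Following a 16 h, 37 C exposure of reporter HepG2 cells (ARE-driven beta-lactamase, 2,000 cells/well) to compounds, FRET substrate was applied for 2 h at room temperature and fluorescence intensity recorded.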

[4] = qHTS assay for small molecule agonists of the antioxidant response element (ARE) signaling pathway - cell viability counter screen (AID 743203; calls by dose curve; further: nearly all actives have a fitted effect of over 55% in size)
Outline: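 Viability counter screen: CellTiter-Glo luminescence, read after 30 min at room temperature, in ARE-bla HepG2 wells. Compound exposure lasted 16 h at 37C/5% CO2, following a 5 h pre-incubation of the cells after plating.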

[5] = qHTS assay for small molecule activators of the heat shock response signaling pathway - cell viability counter screen (AID 743209); further: nearly all actives have a fitted effect of over 50% in size
Outline: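 Cytotoxicity counter screen run in the same wells as the heat-shock bla reporter assay: HeLa HSE-bla cells, 5 h compound exposure at 37 C, viability read by CellTiter-Glo luminescence.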

[6] = qHTS assay to identify small molecule agonists of the peroxisome proliferator-activated receptor delta (PPARd) signaling pathway - cell viability counter screen (AID 743211); further: nearly all actives have a fitted effect of over 55% in size
Outline: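 Viability was measured as CellTiter-Glo luminescence (30 min, room temperature) in the same wells as the beta-lactamase readout. GeneBLAzer PPARd UAS-bla HEK293H cells received compound after 5 h plating and were incubated 17 h at 37 C.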

[7] = qHTS assay to identify small molecule agonists of the farnesoid-X-receptor (FXR) signaling pathway - cell viability counter screen (AID 743218); further: nearly all actives have a fitted effect of over 45% in size
Outline: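 Viability counter screen in the same wells: CellTiter-Glo luminescence, 30 min room-temperature incubation, measured after the beta-lactamase read. Cells were GeneBLAzer FXR-UAS-bla HEK 293T, compound-treated 16 h at 37C.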

[8] = qHTS assay to identify small molecule antagonists of the farnesoid-X-receptor (FXR) signaling pathway - cell viability counter screen (AID 743221; active means well fitted cell-killing curve with a large enough effect in the repeat runs, not every such curve was filed as active; further: nearly all actives have a fitted effect of over 50% in size)
Outline: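 Cytotoxicity counter screen run in the FXR-bla reporter wells: HEK 293T cells exposed to compound with 50 uM (final) chenodeoxycholic acid for 16 h, 37 C, then viability measured by CellTiter-Glo luminescence after 30 min, room temperature.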

[9] = target: Vitamin D3 receptor (Homo sapiens) (UniProt P11473); experiment: qHTS assay to identify small molecule antagonists of the vitamin D receptor (VDR) signaling pathway (AID 743223; active means well fitted inhibition curve with a large enough effect in the signal ratio in the repeat runs, not every such curve was filed as active; the % refers to the signal ratio)
Vitamin D3 receptor (Homo sapiens), sequence (P11473 whole entry, looked up): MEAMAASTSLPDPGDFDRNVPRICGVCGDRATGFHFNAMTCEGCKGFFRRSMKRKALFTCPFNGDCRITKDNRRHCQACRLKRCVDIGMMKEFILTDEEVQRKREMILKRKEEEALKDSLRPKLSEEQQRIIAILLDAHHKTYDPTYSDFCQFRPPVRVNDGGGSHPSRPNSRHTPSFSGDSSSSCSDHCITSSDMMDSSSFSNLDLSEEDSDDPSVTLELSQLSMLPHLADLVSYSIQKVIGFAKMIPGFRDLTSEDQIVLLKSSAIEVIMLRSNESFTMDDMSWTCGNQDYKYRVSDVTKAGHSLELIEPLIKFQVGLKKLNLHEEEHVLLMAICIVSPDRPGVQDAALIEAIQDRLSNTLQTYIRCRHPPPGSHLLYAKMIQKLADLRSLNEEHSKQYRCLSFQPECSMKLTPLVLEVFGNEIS
Outline: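 Antagonist mode: compound added to VDR-bla cells alongside agonist 1alpha,25-dihydroxyvitamin D3 (3 nM final), incubation 16 h at 37C. Read-out is LiveBLAzer FRET fluorescence, 2 h at room temperature.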

[10] = qHTS assay to identify small molecule that activate the aryl hydrocarbon receptor (AhR) signaling pathway - cell viability counter screen (AID 743086);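 further: HepG2 liver cells carrying the AhR DRE luciferase reporter; series mostly up to about 70 µM; nearly all actives have a fitted effect of over 45% in size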
Outline: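 HepG2-AhR-luc (HG2L7.5c1) cells, 4000/well, were preincubated 5 h at 37C, exposed to compound in qHTS format for 24 hr at 37C, then given CellTiter-Fluor for 30 min; viability was read as fluorescence in the reporter wells.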

[11] = qHTS assay for small molecule activators of the heat shock response signaling pathway (AID 743210; active means well fitted activation curve with a large enough effect in the signal ratio in the repeat runs, with a control signal flat, not every such curve was filed as active; the % refers to the signal ratio; further: series mostly up to about 63 µM)
Outline: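 Heat shock element–beta-lactamase HeLa reporter cells; qHTS with compounds for 5 h at 37 C; detection by FRET substrate fluorescence after 2.5 h at RT.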

[12] = target: Peroxisome proliferator-activated receptor delta (Homo sapiens) (UniProt Q03181); experiment: qHTS assay to identify small molecule agonists of the peroxisome proliferator-activated receptor delta (PPARd) signaling pathway (AID 743212; calls by dose curve)
Peroxisome proliferator-activated receptor delta (Homo sapiens), sequence (Q03181 whole entry, looked up): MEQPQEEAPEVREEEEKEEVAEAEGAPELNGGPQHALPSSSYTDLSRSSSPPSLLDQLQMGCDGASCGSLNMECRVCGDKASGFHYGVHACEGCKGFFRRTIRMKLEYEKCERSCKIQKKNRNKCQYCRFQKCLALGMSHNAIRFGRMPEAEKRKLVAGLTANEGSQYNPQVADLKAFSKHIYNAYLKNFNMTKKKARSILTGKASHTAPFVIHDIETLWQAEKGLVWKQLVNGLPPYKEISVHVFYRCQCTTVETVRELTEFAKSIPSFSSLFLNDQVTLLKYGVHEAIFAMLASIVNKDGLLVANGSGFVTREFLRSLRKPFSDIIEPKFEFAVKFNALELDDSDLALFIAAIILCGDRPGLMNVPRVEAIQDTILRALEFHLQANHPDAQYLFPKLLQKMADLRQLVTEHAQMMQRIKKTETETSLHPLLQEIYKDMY
Outline: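 Beta-lactamase reporter read by fluorescence (LiveBLAzer B/G FRET, 2 h, room temperature). Test agents, in DMSO, incubated at 37 C with PPARd-bla HEK293H cells.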

[13] = target: Peroxisome proliferator-activated receptor delta (Homo sapiens) (UniProt Q03181); experiment: qHTS assay to identify small molecule antagonists of the peroxisome proliferator-activated receptor delta (PPARd) signaling pathway (AID 743215; active means well fitted inhibition curve with a large enough effect in the signal ratio in the repeat runs, not every such curve was filed as active; the % refers to the signal ratio;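 further: cells stimulated with agonist L165041 at 300 nM final during compound exposure; series mostly up to about 62 µM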)
Outline: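 Agonist L165041 (300 nM final) added with compound to PPARd-bla HEK293H UAS-bla reporter cells; 17 h incubation at 37 C. Read-out: LiveBLAzer FRET substrate, 2 h at room temperature, fluorescence intensity.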

[14] = target: Bile acid receptor (Homo sapiens) (UniProt Q96RI1); experiment: qHTS assay to identify small molecule antagonists of the farnesoid-X-receptor (FXR) signaling pathway (AID 743217; active means well fitted inhibition curve with a large enough effect in the signal ratio in the repeat runs, not every such curve was filed as active; the % refers to the signal ratio)
Bile acid receptor (Homo sapiens), sequence (Q96RI1 whole entry, looked up): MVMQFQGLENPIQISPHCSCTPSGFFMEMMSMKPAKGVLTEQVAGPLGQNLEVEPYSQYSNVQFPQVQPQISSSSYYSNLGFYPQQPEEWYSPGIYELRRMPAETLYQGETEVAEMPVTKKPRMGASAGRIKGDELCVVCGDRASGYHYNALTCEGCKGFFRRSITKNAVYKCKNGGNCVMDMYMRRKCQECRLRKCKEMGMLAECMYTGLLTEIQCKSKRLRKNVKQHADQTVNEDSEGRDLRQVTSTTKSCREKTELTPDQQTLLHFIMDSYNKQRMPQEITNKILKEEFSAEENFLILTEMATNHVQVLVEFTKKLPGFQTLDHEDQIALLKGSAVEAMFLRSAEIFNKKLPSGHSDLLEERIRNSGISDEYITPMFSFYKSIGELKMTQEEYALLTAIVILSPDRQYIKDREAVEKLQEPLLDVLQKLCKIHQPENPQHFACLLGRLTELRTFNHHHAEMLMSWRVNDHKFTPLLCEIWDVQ
Outline: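 Antagonist mode: chenodeoxycholic acid at 50 uM final stimulates a UAS-driven beta-lactamase reporter in HEK 293T FXR-bla cells during 16 h, 37C compound exposure. Read-out is FRET substrate fluorescence after 2 h at room temperature.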

[15] = target: Bile acid receptor (Homo sapiens) (UniProt Q96RI1); experiment: qHTS assay to identify small molecule agonists of the farnesoid-X-receptor (FXR) signaling pathway (AID 743220; active means well fitted activation curve with a large enough effect in the signal ratio in the repeat runs, not every such curve was filed as active; the % refers to the signal ratio)
Outline: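 FXR-UAS-bla HEK 293T cells carrying a UAS-driven beta-lactamase reporter were plated for 5 h at 37C/5% CO2, then exposed to DMSO-dissolved Tox21 10K compounds for 16 h at 37C. A LiveBLAzer B/G FRET substrate was loaded for 2 h at room temperature before fluorescence reading.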

[16] = qHTS assay to identify small molecule agonists of the vitamin D receptor (VDR) signaling pathway - cell viability counter screen (AID 743224); further: series mostly up to about 63 µM; nearly all actives have a fitted effect of over 50% in size
Outline: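 Counter screen run in the same wells as the VDR-bla reporter assay: CellTiter-Glo luminescence, 30 min at room temperature, after 16 h compound treatment at 37C of cells pre-plated for 4 h.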

[17] = target: Peroxisome proliferator-activated receptor gamma (Homo sapiens) (UniProt P37231); experiment: qHTS assay to identify small molecule agonists of the peroxisome proliferator-activated receptor gamma (PPARg) signaling pathway (AID 743094; active means well fitted activation curve with a large enough effect in the signal ratio in the repeat runs, not every such curve was filed as active; the % refers to the signal ratio)
Peroxisome proliferator-activated receptor gamma (Homo sapiens), sequence (P37231 whole entry, looked up): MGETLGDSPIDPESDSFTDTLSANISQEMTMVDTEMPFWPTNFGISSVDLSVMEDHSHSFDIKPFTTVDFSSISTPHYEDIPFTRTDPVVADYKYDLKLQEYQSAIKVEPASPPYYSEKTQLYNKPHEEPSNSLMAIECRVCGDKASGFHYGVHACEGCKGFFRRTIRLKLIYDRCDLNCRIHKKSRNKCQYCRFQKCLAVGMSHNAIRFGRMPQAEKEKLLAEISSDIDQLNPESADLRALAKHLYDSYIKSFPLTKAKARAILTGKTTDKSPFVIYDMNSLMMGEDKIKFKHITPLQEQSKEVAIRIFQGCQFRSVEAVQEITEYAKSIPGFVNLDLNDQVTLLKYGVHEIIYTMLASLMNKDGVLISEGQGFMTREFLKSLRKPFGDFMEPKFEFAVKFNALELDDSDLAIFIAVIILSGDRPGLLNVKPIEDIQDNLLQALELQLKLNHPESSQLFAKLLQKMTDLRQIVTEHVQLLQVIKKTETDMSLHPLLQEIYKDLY
Outline: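 Agonist activity was taken from a beta-lactamase reporter (FRET substrate, 1 h at room temperature) in HEK293H cells carrying a PPARg UAS-bla construct. Compounds in DMSO were incubated 17 h at 37C after a 5 h cell pre-incubation.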

[18] = qHTS assay to identify small molecule antagonists of the peroxisome proliferator-activated receptor delta (PPARd) signaling pathway - cell viability counter screen (AID 743213); further: nearly all actives have a fitted effect of over 50% in size
Outline: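 Luminescence from CellTiter-Glo, added after the bla read and incubated 30 min at room temperature, gives viability of HEK293H PPARd-bla cells exposed to compounds for 17 h at 37 C with 300 nM L165041.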

[19] = target: Peroxisome proliferator-activated receptor gamma (Homo sapiens) (UniProt P37231); experiment: qHTS assay to identify small molecule antagonists of the peroxisome proliferator-activated receptor gamma (PPARg) signaling pathway (AID 743191; calls by dose curve; further: series mostly up to about 63 µM; nearly all actives have a fitted effect of over 30% in size)
Outline: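 GeneBLAzer PPARg UAS-bla HEK293H cells carrying a UAS-driven beta-lactamase reporter were plated at 3000 cells/well, preincubated 5 h at 37C, then given compound for 17 h at 37C; LiveBLAzer B/G FRET substrate was read after 1 h at room temperature.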

[20] = target: Vitamin D3 receptor (Homo sapiens) (UniProt P11473); experiment: qHTS assay to identify small molecule agonists of the vitamin D receptor (VDR) signaling pathway (AID 743222; calls by dose curve)
Outline: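 Agonist mode, beta-lactamase reporter: fluorescence from LiveBLAzer B/G FRET substrate (2 h, room temperature) read after 16 h compound treatment at 37 C of VDR-bla cells, which were pre-incubated 4 h after seeding.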
On the % scale 0 is the no-effect control and ±100 the full control effect.

Cc1ccc(C(=O)c2ccc(CC(=O)O)n2C)cc1
inactive: Potency [1] | outcome [2] | Potency [3] | outcome [4] | outcome [5] | outcome [6] | outcome [7] | outcome [8] | outcome [9]

Cc1cccc(C)c1NC(=O)CC12CCCN1CCC2
inactive: Potency [1] | Potency [10] | outcome [2] | outcome [4] | outcome [5] | outcome [11] | outcome [6] | outcome [12] | outcome [13] | outcome [14] | outcome [7] | outcome [15] | outcome [8] | outcome [16]

Cc1ncc([C@@H](CCCCCCc2ccc3c(n2)NCCC3)CC(=O)O)cn1
inactive: Potency [1] | Potency [17] | outcome [4] | outcome [5] | outcome [11] | outcome [6] | outcome [12] | outcome [18] | outcome [15] | outcome [8]

CCN[C@@H]1C[C@H](N)[C@@H](OC2OC(CN)=CCC2N)[C@H](O)[C@H]1O[C@H]1OC[C@](C)(O)[C@H](NC)[C@H]1O (some centres undefined)
inactive: Potency [10] | Potency [17] | ratio activity, negative = inhibition [19] -0.0427% [at 0.55 µM] | activity change, negative = cytotoxicity [2] -4.19% [at 0.55 µM] | activation [3] -10.7% [at 0.756 µM] | viability change, negative = cytotoxic [4] -2.08% [at 0.756 µM] | activity change, negative = cytotoxicity [5] 9.84% [at 0.55 µM] | activation [11] -1.49% [at 0.55 µM] | activity change, negative = cytotoxicity [6] 7.95% [at 0.55 µM] | viability change, negative = cytotoxic [18] 8.69% [at 0.575 µM] | viability change, negative = cytotoxic [7] 10.1% [at 0.55 µM] | activity change, negative = cytotoxicity [8] 2.76% [at 0.55 µM] | activation [20] 11.5% [at 0.554 µM] | activity change, negative = inhibition [9] 9.37% [at 0.628 µM]

CCOCC(C)O (centres undefined)
inactive: Potency [1] | Potency [19] | outcome [2] | Potency [3] | outcome [4] | outcome [5] | outcome [11] | outcome [6] | outcome [12] | outcome [18] | outcome [13] | outcome [14] | outcome [7] | outcome [15] | outcome [8] | outcome [20] | outcome [16]

CC[N+](CC)(CC(=O)Nc1c(C)cccc1C)Cc1ccccc1 (tested in a mixture with another compound)
inactive: Potency [10] | Potency [17] | Potency [19] | outcome [2] | Potency [3] | outcome [4] | outcome [5] | outcome [6] | outcome [7] | outcome [8] | outcome [16]

CCCCOCCOC(=O)COc1cc(Cl)c(Cl)cc1Cl
inactive: Potency [1] | Potency [10] | outcome [2] | outcome [4] | outcome [5] | outcome [11] | outcome [6] | outcome [12] | outcome [18] | outcome [13] | outcome [7] | outcome [8] | outcome [9] | outcome [16]

CC(C(=O)O)c1cccc(Oc2ccccc2)c1 (centres undefined)
inactive: Potency [1] | Potency [10] | outcome [2] | outcome [4] | outcome [5] | outcome [6] | outcome [18] | outcome [7] | outcome [8] | outcome [20] | outcome [9] | outcome [16]

O=S(=O)(O)c1cccc2c(S(=O)(=O)O)cccc12
inactive: Potency [10] | Potency [17] | Potency [19] | outcome [2] | Potency [3] | outcome [4] | outcome [5] | outcome [6] | outcome [7] | outcome [8] | outcome [20] | outcome [9] | outcome [16]

Nc1ccccn1
inactive: Potency [1] | Potency [10] | outcome [2] | outcome [4] | outcome [5] | outcome [11] | outcome [6] | outcome [18] | outcome [7] | outcome [8] | outcome [20] | outcome [9]

NO
inactive: Potency [1] | Potency [10] | outcome [2] | outcome [4] | outcome [5] | outcome [11] | outcome [6] | outcome [18] | outcome [8] | outcome [20] | outcome [9] | outcome [16]

CC(C)(C)c1ccc(-c2ccc(C(C)(C)C)cc2)cc1
inactive: Potency [1] | Potency [10] | outcome [2] | outcome [4] | outcome [5] | outcome [6] | outcome [12] | outcome [18] | outcome [13] | outcome [14] | outcome [7] | outcome [15] | outcome [8] | outcome [16]

Cc1c(N)c(=O)n(-c2ccccc2)n1C
inactive: Potency [1] | Potency [10] | outcome [2] | outcome [4] | outcome [5] | outcome [11] | outcome [6] | outcome [18] | outcome [7] | outcome [8] | outcome [20] | outcome [16]

C[C@H]1C[C@H]2[C@@H]3CCC4=CC(=O)C=C[C@]4(C)[C@H]3C(=O)C[C@]2(C)[C@@]1(O)C(=O)CO
inactive: Potency [10] | Potency [17] | Potency [19] | outcome [2] | Potency [3] | outcome [4] | outcome [5] | outcome [11] | outcome [6] | outcome [12] | outcome [7] | outcome [8] | outcome [20] | outcome [9] | outcome [16]

Cc1nc2ccc(CN(C)c3ccc(C(=O)N[C@@H](CCC(=O)O)C(=O)O)s3)cc2c(=O)[nH]1
inactive: Potency [10] | Potency [17] | Potency [19] | outcome [2] | outcome [4] | outcome [5] | outcome [11] | outcome [6] | outcome [12] | outcome [18] | outcome [13] | outcome [7] | outcome [8] | outcome [20] | outcome [9] | outcome [16]

C=COCC1CCC(COC=C)CC1 (centres undefined)
inactive: Potency [1] | Potency [10] | outcome [2] | outcome [4] | outcome [5] | outcome [6] | outcome [18] | outcome [7] | outcome [8] | outcome [9] | outcome [16]

COC(=O)C1=C(C)NC(C)=C(C(=O)OC(C)C)C1c1cccc2nonc12 (centres undefined)
inactive: Potency [10] | Potency [17] | Potency [19] | outcome [2] | Potency [3] | outcome [4] | outcome [5] | outcome [11] | outcome [6] | outcome [12] | outcome [18] | outcome [13] | outcome [8] | outcome [20]

CCCc1ncc(C[n+]2ccccc2C)c(N)n1
inactive: Potency [10] | Potency [17] | Potency [19] | outcome [2] | Potency [3] | outcome [4] | outcome [5] | outcome [11] | outcome [6] | outcome [14] | outcome [7] | outcome [15] | outcome [8] | outcome [9] | outcome [16]

CCCCS(=O)(=O)N[C@@H](Cc1ccc(OCCCCC2CCNCC2)cc1)C(=O)O
inactive: Potency [10] | Potency [17] | Potency [19] | outcome [2] | Potency [3] | outcome [4] | outcome [5] | outcome [6] | outcome [12] | outcome [18] | outcome [13] | outcome [7] | outcome [8] | outcome [16]
